Assay outcomes from PubChem BioAssay.
A selection: hits, their analogues and other compounds. The true share with any hit is near 6.8%.
KB-3-1 cytotox = KB-3-1 parental cell cytotoxicity | KB-3-1 viability, CellTiter-Glo ATP luminescence, 72 h | Potency, µM (titrated, usually from 46.1 µM), hits mostly cytotoxic | actives 1.4% (n = 400,000) | AID 1347075; note: % is set by controls: 0 for no effect and ±100 for the full control effect; nearly all actives have a fitted effect of over 60% in size
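Screening of KB-3-1 cells (DMEM, 10% FBS, phenol-red free) ran from lowest to highest compound concentration; after 72 h at 37 °C viability was read luminescently and curves fitted.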
MCF10A rerep = inducers of DNA re-replication in MCF 10A breast cells; MCF 10A DNA re-replication, Hoechst nuclear intensity, 48 h; Potency, µM (highest dose often 46.1 µM), without a hit: at the top dose activity, positive = re-replication, actives largely listed as activators; actives 2.9% (n = 350,000); note: % of control where 0% means no effect; nearly all actives have a fitted effect of over 50% in size
SW480 rerep = inducers of DNA re-replication in SW480 colon cancer cells; Potency, µM (doses to about 46.1 µM), for the others: at the highest dose re-replication activation, hits mostly activators; SW480 DNA re-replication, Hoechst DNA content imaging, 48 h; actives 1.8% (n = 340,000); note: % of control where 0% means no effect; nearly all actives have a fitted effect of over 55% in size
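DNA re-replication was detected as more nuclei of elevated Hoechst intensity after 48 hr exposure to compound (23 nL pinned per well of 250 cells).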
KB-V1 cytotox = kills drug-selected multidrug resistant KB-V1 cells | KB-V1 MDR cells viability, CellTiter-Glo, 72 h | Potency, µM (highest dose often 46.1 µM), usual class: cytotoxic | actives 3.4% (n = 400,000) | AID 1347076; note: % is set by controls: 0 for no effect and ±100 for the full control effect; nearly all actives have a fitted effect of over 60% in size
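Cytotoxicity toward P-gp-expressing KB-V1 cells was determined as loss of CellTiter-Glo luminescence after 72 h at 37 degrees C. Compounds were tested in quantitative HTS format across a concentration range, with curves fitted to normalized data.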
PINK1 expr mod = PINK1 expression modulation. PINK1 immunofluorescence, high-content cytometry, 24 h. Potency, µM (titrated, usually from 76.6 µM), inactives show at the highest dose activation (PINK1 increase), actives largely listed as activators. actives 0.2% (n = 410,000); active = well fitted activation curve with a large enough effect; inconclusive = small, poorly fitted or top-dose-only effect; cell line not stated here; note: % of control where 0% means no effect; nearly all actives have a fitted effect of over 65% in size
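Compound titrations (5 concentrations, 24 h) on a stable cell line; DMSO and CCCP controls. Endpoint: fixed-cell PINK1 immunofluorescence with mitochondrial, cell and nuclear markers, scanned by microplate cytometer.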
TSG101-PTAP inh = blocks PTAP/TSG101 interaction to inhibit HIV-1 budding | AID 493005 | Potency, µM (top dose mostly 115 µM), for inactives: at the top dose activity change, negative = inhibition, usual class: inhibitors | 340,000 tested, under 10 active | Fluorescence polarization, FITC-PTAP peptide / Tsg101 binding; active = well fitted inhibition curve with a large enough effect in the main read-out, with a control signal flat, not every such curve was filed as active; inconclusive = small, poorly fitted or top-dose-only effect, or effect the other way, or a change in a side signal; inactive = no such curve, though single readings can be large or run the other way; note: % of control where 0% means no effect
Target sequence (Q99816 whole entry, looked up): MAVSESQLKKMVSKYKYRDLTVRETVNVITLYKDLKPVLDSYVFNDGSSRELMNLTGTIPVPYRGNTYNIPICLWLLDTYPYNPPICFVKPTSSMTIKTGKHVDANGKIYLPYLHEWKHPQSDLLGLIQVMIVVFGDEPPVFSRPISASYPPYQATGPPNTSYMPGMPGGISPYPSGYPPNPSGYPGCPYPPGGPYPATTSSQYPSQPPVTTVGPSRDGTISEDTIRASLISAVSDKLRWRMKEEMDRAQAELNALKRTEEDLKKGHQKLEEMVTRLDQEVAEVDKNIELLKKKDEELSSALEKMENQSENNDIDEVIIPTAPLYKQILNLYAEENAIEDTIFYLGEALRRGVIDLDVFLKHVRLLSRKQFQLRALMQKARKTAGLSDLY
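Fluorescence polarization binding of Tsg101 binding domain (10 uM final) to FITC-labeled PTAP peptide (50 nM final) in HEPES pH 7.5 buffer with NaCl, Tween 20, EDTA, TCEP. Compounds added before peptide; binding 20 min at RT.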
Active calls of the source: *; i = inactive; u = inconclusive; x = not tested or not shown; [ ] = dose if it differs, or a comment. Unless noted, calls come from the whole dose curve; as a rule, active = well fitted curve in the direction sought with a large enough effect; inconclusive = small, poorly fitted or top-dose-only effect, or another doubt; inactive = no such curve, though single readings can be large; an effect the other way counts as inactive or inconclusive. Potency is the fitted concentration of half-maximal effect.

SMILES	KB-3-1 cytotox	MCF10A rerep	SW480 rerep	KB-V1 cytotox	PINK1 expr mod	TSG101-PTAP inh
CC(=O)Nc1ccc(C(=O)Nc2ccc(-c3nc4ccccc4[nH]3)cc2)cc1	i	x	x	u	x	x
CCOC(=O)CSc1ccc2ccccc2n1	i	-2%	-1%	i	4%	-1%
CC(Oc1ccc(Br)cc1)C(=O)Nc1ncn[nH]1 (stereo not drawn)	i	x	x	i	1%	x
Clc1ccc(C(c2nnnn2C2CCCC2)N2CCN(Cc3ccncc3)CC2)cc1 (stereo not drawn)	i	-3%	12%	i	-1%	-5%
FC(F)(F)c1cccc(-c2nnc(-c3ccccc3)c(N3CCOCC3)n2)c1	i	1%	10%	i	-1%[38.3 µM]	-4%
Cc1oc(-c2cccc(Cl)c2)nc1CN1CCC(C(=O)NCc2ccco2)CC1	u	8%	1%	i	-1%	-5%
CCc1ccccc1Nc1nn2c(=O)c3ccc(C(=O)NC4CCC(C)CC4)cc3nc2s1 (stereo not drawn)	i	x	x	i	-3%	x
c1ccc(CCn2nnnc2C(c2cccnc2)N2CCN(c3ccccc3)CC2)cc1 (stereo not drawn)	i	u	0%	10µM*	x	-6%
CN(Cc1ccccc1)c1ccc(-c2nc(-c3ccco3)no2)cc1[N+](=O)[O-]	i	x	x	i	2%	x
CCN(CC)/[N+]([O-])=N/OCOC(=O)C(C)c1ccc(CC(C)C)cc1 (stereo not drawn)	x	x	x	x	-1%	x
CN(C)CCNC(=O)c1cc2c(s1)-c1ccccc1OC2	i	u	6%	i	10%	-2%
N=c1c(C(=O)NCCN2CCOCC2)cc2c(=O)n3ccccc3nc2n1CCCN1CCOCC1	i	0.18µM*	0.65µM*	i	-1%	-5%
O=C(C1CCC(CNS(=O)(=O)c2cccs2)CC1)N1CCN(c2ccc(F)cc2)CC1 (stereo not drawn)	u	16µM*	26%	i	1%	-2%
CCOc1ccc(-n2c(SCC(=O)Nc3ccc(Br)cc3)nc3n[nH]c(C)c3c2=N)cc1	i	15µM*	u	i	1%	-1%
COc1ccccc1CNC(=O)c1ccccc1OC	i	9.2µM*	-12%	u	x	0%
C/C(=N\Nc1nc2ccccc2c(=O)n1O)c1ccco1	21µM*	1%	7%	15µM*	-1%	-3%
Clc1ccc(Cn2c(/C=C/c3ccco3)nc3ccccc32)cc1	i	21µM*	16%	i	30%	1%
CC1=CC(C)(C)N2C(=O)C(=O)c3cc(OC(=O)c4ccco4)cc1c32	u	u	1.3µM*	u	1%	-1%
COc1ccccc1NC(=O)CSc1ncn(-c2ccccc2)n1	i	-4%	-4%	16µM*	0%	-2%
Cc1cc(-c2nc(C)c(C(=O)NN)s2)no1	i	18µM*	u	i	11%	1%
Cc1cc(Cl)ccc1OC(C)C(=O)N1CCCN(C(=O)C(C)Oc2ccc(Cl)cc2C)CC1 (stereo not drawn)	13µM*	u	u	u	2%	-5%
O=C(c1ccc2c(c1)N(Cc1ccccc1)C(=O)c1ccccc1S2(=O)=O)N1CCc2ccccc21	x	x	x	x	1%	x
C/C(=N\NC(=O)CN1CCCCC1)c1cccc([N+](=O)[O-])c1	i	-4%	-7%	i	0%	-3%
CC(=O)c1cccc(NC(=O)c2c(-c3ccccc3)c(-c3ccccc3)nn(C)c2=O)c1	x	x	x	x	-1%	x
CC(C)Nc1nc(NC(C)C)nc(N(C#N)CCOc2ccc(Cl)cc2Cl)n1	i	18µM*	u	u	u	-2%
SMILES	KB-3-1 cytotox	MCF10A rerep	SW480 rerep	KB-V1 cytotox	PINK1 expr mod	TSG101-PTAP inh
Cc1ccccc1NC(=O)N1CCC(CN2CCCC2)CC1	x	x	x	x	1%	x
O=C(NCCOc1ccccc1)c1cc([N+](=O)[O-])ccc1N1CCOCC1	u	10µM*	2.9µM*	u	1%	2%
CCN(CC)CCCNC(=O)C1CCC(CNS(=O)(=O)c2c(C)cc(C)cc2C)CC1 (stereo not drawn)	i	21µM*	-7%	i	-1%	-2%
Cc1ccc(Nc2nc(N)c(C#N)c(CC#N)c2C#N)cc1	i	21µM*	u	i	5%	-1%
COc1ccc(-c2csc(N(CCCN(C)C)C(=O)c3ccccc3Cl)n2)cc1	16µM*	u	u	u	-2%	2%
O=C(O)c1ccc(NC2=C/C(=N/S(=O)(=O)c3cccs3)c3ccccc3C2=O)cc1	u	x	x	u	-1%	x
Cc1cc(NC(=O)CCCSc2nc(-c3ccco3)cc(C(F)(F)F)n2)n(-c2ccccc2)n1	i	15%	2%	2.9µM*	0%	-8%
COc1cc(/C=C/c2nc(C#N)c(N3CCC(C)CC3)o2)cc(OC)c1OC	x	x	x	x	-1%	x
CCN1CCN(C(c2ccc(OC)cc2)c2c(O)cc(C)n(Cc3ccco3)c2=O)CC1 (stereo not drawn)	i	x	x	i	1%	x
CC(C)c1ccc(NC(=O)c2cc3c(=O)[nH]c4ccccc4c3n2C)cc1	i	x	x	u	3%	x
Cc1cc(-n2c(C)c3c(C)nnc(C)c3c2C)ccc1N	i	21µM*	u	i	-1%	-6%
COc1ccc(/C=C2\SC(=N)N(c3nccs3)C2=O)cc1OC	u	10µM*	12µM*	i	12%	0%
Nc1c(Cl)cc(C2=NCCn3nc4ccccc4c32)cc1Cl	6.5µM*	37%	3%	21µM*	1%	-2%
CSc1cc(-c2ccc(Cl)cc2)[nH]c(=O)c1C#N	i	13%	-24%	i	1%	1%
O=[N+]([O-])c1ccc(S(=O)(=O)Nc2ccncc2)cc1	i	3%	0%	i	0%	1%
Cc1ccc(Sc2c(C)nn(C(C)(C)C)c2OC(=O)C(C)(C)C)cc1	i	x	x	i	19%	x
Cc1ccc(Cc2nc3ccccc3nc2SCC(=O)Nc2ccc3c(c2)OCO3)cc1	i	x	x	i	5%	x
CCc1ccc(/C=N/NC(=O)c2c[nH]c3ccccc23)s1	i	3%	2%	u	15%	-1%
Cc1cccc(NC(=O)Cn2nc(-c3ccccc3)c3cnc4ccccc4c32)c1	i	x	x	i	2%	x
O=C(Nc1ccc(F)c(Cl)c1)C1CCCC1	i	u	5.8µM*	i	1%	-3%
O=C(NCc1ccccn1)c1cccc(NS(=O)(=O)c2ccc(Br)cc2)c1	i	-4%	-10%	i	0%	-1%
N#Cc1cc(-c2ccc(Cl)cc2)cnc1Sc1ccc(F)cc1	i	15µM*	9%	i	u	-9%
